Sampled rows, rich in hits. Any-hit rate of the full collection: about 5.4%.
MARV entry inh – qHTS for inhibitors of binding or entry into cells for Marburg Virus | Marburg virus pseudotyped entry inhibition, cell reporter | Potency, µM (highest dose often 37.8 µM), for the others: top-dose activity change, negative = inhibition, most hits filed as inhibitors | 300,000 compounds, 1.8% hits | AID 540276, 2011; calls by dose curve; tested in HEK293 cells
Vaccinia Venus – qHTS for Stage-Specific Inhibitors of Vaccinia Orthopoxvirus: Venus Reporter Primary qHTS; Vaccinia virus Venus reporter expression, fluorescence; Potency, µM (titrated, usually from 36.5 µM), for the others: at the highest dose activity change, negative = inhibition, usual class: inhibitors; 330,000 compounds, 0.46% hits; calls by dose curve; tested in A549 cells; also: nearly all actives have a fitted effect of over 30% in size
Lassa entry inh – qHTS for Inhibitors of binding or entry into cells for Lassa Virus; Lassa virus pseudotype entry inhibition, cell reporter; 300,000 compounds, 1.2% hits; Potency, µM (series often up to 37.9 µM), without a hit: at the top dose activity change, negative = inhibition, most hits filed as inhibitors; calls by dose curve; tested in HEK293 cells; also: nearly all actives have a fitted effect of over 50% in size
VACV mCherry inh – qHTS for Stage-Specific Inhibitors of Vaccinia Orthopoxvirus: mCherry Reporter Primary qHTS; Vaccinia virus mCherry reporter infection, fluorescence; Potency, µM (highest dose often 36.5 µM), without a hit: top-dose activity change, negative = inhibition, actives largely listed as inhibitors; 310,000 compounds, 0.63% hits; AID 720579, 2013; calls by dose curve; tested in A549 cells; also: nearly all actives have a fitted effect of over 35% in size
FMDV inh – High Throughput Screening for Foot and Mouth Disease Virus Antivirals; FMDV antiviral cell-based qHTS; Potency, µM (doses to about 57.9 µM), for inactives: at the highest dose activity change, negative = inhibition, actives largely listed as inhibitors; 410,000 compounds, 1.2% hits; AID 1159524, 2015; calls by dose curve; tested in HEK293T cells; also: read-out not given here; nearly all actives have a fitted effect of over 45% in size
Sm TGR block – qHTS Assay for the Inhibitors of Schistosoma Mansoni Peroxiredoxins; Schistosoma mansoni thioredoxin glutathione reductase (TGR), Q962Y6; purified TGR, DTNB reduction, TNB absorbance 405 nm; Potency, µM (top dose mostly 114 µM), without a hit: top-dose activity change, negative = inhibition, actives largely listed as inhibitors; 360,000 compounds, 3% hits; active = well fitted inhibition curve with a large enough effect; inconclusive = small, poorly fitted or top-dose-only effect; inactive = no such curve, though single readings can be large or run the other way; also: nearly all actives have a fitted effect of over 60% in size
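First, TGR (20 nM dispensed) and NADPH were mixed with compound. Second, a 15 min room-temperature incubation followed. Third, further NADPH and then DTNB were added to start the reaction. Finally, TNB absorbance was monitored kinetically.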
* hit, by the source's call; i = inactive; ? = inconclusive; · = no result shown; [ ] = dose if it differs, or a comment. % is scaled to controls: 0 for no effect and ±100 for the full control effect; potency is read from the fitted curve at half-maximal effect.

SMILES | MARV entry inh | Vaccinia Venus | Lassa entry inh | VACV mCherry inh | FMDV inh | Sm TGR block
C[C@]12c3[nH]c4ccc(Cl)cc4c3CCN1C(=O)[C@@H](CC(=O)NCC13CC4CC(CC(C4)C1)C3)C[C@@H]2C(=O)N1CCCCC1 | -1.3% | ? | · | 28.2µM* | 8.4% | ·
Cc1ccccc1Nc1nc(N)nc(COC(=O)c2c(C)noc2C)n1 | -27.2%[46.1 µM] | -5.4% | -19.4%[46.1 µM] | -29.6% | 3.9% | ·
Cc1nnc(-c2ccco2)c2cn(-c3cccc(Br)c3)nc12 | -15.7%[46.1 µM] | -1.7% | ? | -6.4% | 22.4µM* | ?
O=C1C(Cl)=C(N2CCCCCC2)C(=O)N1c1ccccc1Cl | · | · | · | · | -23.5% | 3.0%
c1ccc2c(c1)nc(NCc1ccc3c(c1)OCO3)n2CCN1CCOCC1 | -10.1% | · | 6.9% | · | -17.1% | ·
CCOC(=O)c1ccc(NC(=O)c2nc(S(=O)(=O)Cc3ccccc3)ncc2Cl)cc1 | 11.2µM* | ? | ? | ? | 35.5µM* | 8.91µM*
O=S(=O)(Nc1ccc(O)c2ccccc12)c1ccc(Br)cc1 | · | · | · | · | · | 20µM*
CNc1cc(C)c(C#N)c2nc3ccccc3n12 | -5.2% | -10.8% | 10.5% | i | -27.5% | -4.2%
COc1cc2c(ccc3cc(OC)c(OC)c(O)c32)cc1O | · | -20.2% | · | -10.5% | -1.3% | 44.7µM*
OC1C=C2CCN3Cc4cc5c(cc4C(C1O)C23)OCO5 (centres undefined) | · | 7.08µM* | · | ? | -10.9% | ·
CC1=C(C)Cc2c(nnn2-c2nc(C)nc3sc4c(c23)CCCC4)C1 | -5.1% | · | · | · | · | ·
CCc1ccc(OC(=O)/C=C/c2ccco2)cc1 | · | · | · | · | 32.4% | 28.2µM*
O=C(CSc1nnc(C2CCCCC2)n1-c1ccccc1)NCc1ccco1 | -2.6% | -11.5% | -28.3% | -11.8% | · | 44.7µM*
CC(NC(=O)COC(=O)/C=C/c1ccco1)c1ccccc1 (centres undefined) | -4.0%[46.1 µM] | 6.9% | -9.2%[46.1 µM] | -13.8% | 9.8% | 28.2µM*
CCCNC(=O)c1cc2c3ccccc3n(C)c2s1 | -21.9% | · | ? | · | 3.6% | 3.2%
CCN(CC)S(=O)(=O)c1cc(C)ccc1NC(=S)Nc1cccnc1 | 11.2µM* | -19.1% | ? | -19.0% | -8.5% | 22.4µM*
Cc1cc(C)cc(Nc2nc3ccccc3c(=O)[nH]2)c1 | ? | -20.5% | 4.1% | -10.0% | 2.9% | -0.6%
CCOC(=O)c1cc2c(=O)n3ccccc3nc2n(Cc2ccco2)c1=NC(=O)c1cc(C)cc(C)c1 | 27.0%[46.1 µM] | 10µM* | ? | ? | 0.0% | -15.8%
Cc1cc2nc(-c3ccc(SCC(=O)Nc4nccs4)nc3)[nH]c2cc1C | 21.7% | -8.4% | ? | -16.4% | -6.7% | -1.9%
COc1ccc2c(c1)O/C(=C\c1ccccc1C)C2=O | -0.4%[46.1 µM] | -14.2% | -28.3%[46.1 µM] | i | 30.3% | 12.7%
Cc1ccc2cc(C(c3nnnn3Cc3ccccc3)N3CCN(c4ccccc4)CC3)c(=O)[nH]c2c1 (centres undefined) | 20.6µM* | · | -18.5% | · | -14.0% | 22.4µM*
COc1cc(/C=C2\CCC(C)C3=C(c4cc(OC)c(OC)c(OC)c4)C(C#N)=C(N)OC32)cc(OC)c1OC (centres undefined) | ? | -8.0% | 11.2µM* | ? | ? | ·
CCOC(=O)[C@]12Cc3c(cc(OC)c(OC)c3OC)[C@H]1N(C)C(=O)c1cc(OC)ccc12 | · | -28.0% | · | -22.7% | 10µM* | ·
Cc1ccc(C(=O)c2cc(C)sc2NC(=O)CN2CCN(C(=O)c3ccco3)CC2)cc1 | ? | ? | ? | 11.2µM* | ? | 0.3%
CCN(CC)C(=O)Oc1ccc2c(c1)O/C(=C\c1ccco1)C2=O | ? | -5.7% | 29.9%[46.1 µM] | -0.9% | 6.9% | 0.0%
SMILES | MARV entry inh | Vaccinia Venus | Lassa entry inh | VACV mCherry inh | FMDV inh | Sm TGR block
O=C(CCS(=O)(=O)c1nc(-c2cccs2)cc(C(F)(F)F)n1)Nc1cccc(O)c1 | ? | -16.2%[7.34 µM] | -24.0%[46.1 µM] | -19.0%[7.34 µM] | 22.4µM* | 31.6µM*
CN(c1ccccc1)S(=O)(=O)c1cccc(NC(=O)c2ccc3ncsc3c2)c1 | ? | -12.7% | ? | -28.4% | 35.5µM* | -3.8%
CNC(=O)/C(C#N)=C\c1ccc(CNS(=O)(=O)c2ccccc2)o1 | ? | -9.5% | -0.7% | -14.4% | -17.7% | 0.0%
Cc1ccc(CSCc2ccc(C(=O)NCCc3ccc(Cl)cc3)o2)cc1 | · | -11.9% | -0.1%[46.1 µM] | -15.0% | ? | -7.8%
Cc1cccc(-n2c(C)nc3cc(C(=O)NC4CCCCCC4)ccc32)c1 | · | -6.7% | 10.1%[46.1 µM] | -7.9% | 17.1% | 5.3%
CCOP(=O)(OCC)C(C)(C)NC(=O)c1cc([N+](=O)[O-])cc([N+](=O)[O-])c1 | -5.7% | · | -9.1% | · | -9.9% | -7.2%
CC(C)CC(=O)Nc1nc2nc(-c3ccccc3)cc(=O)n2[nH]1 | 18.3%[46.1 µM] | -8.0% | -1.1%[46.1 µM] | -9.4% | -7.9% | 2.3%
COc1ccc(-c2nc3c4c(ncn3n2)-c2ccccc2CC42CCCC2)cc1 | 9.7% | -2.7% | -0.4% | -4.2% | 31.6µM* | 0.0%
COc1ccc(C2C(=O)N(C3CCCCCC3)CC(=O)N2Cc2ccc(C)cc2)cc1 (centres undefined) | · | -8.0% | ? | -6.9% | -19.8% | 16.2%
N=C1S/C(=C\c2ccc(-c3cccc(Cl)c3)o2)C(=O)N1c1nccs1 | 3.16µM* | -8.9% | ? | -1.5% | -7.6% | -20.4%
CCCS(=O)(=O)N1CCC(C(=O)NCCOC)CC1 | · | -11.3% | 18.5%[46.1 µM] | -24.6% | 0.0% | 3.9%
CC1C=C2OC(N)=C(C#N)C(c3ccncc3)C2C(=O)N1CCN(C)C (centres undefined) | 0.9% | · | · | · | · | ·
CC(C)[C@@]1(NC(=O)[C@@H]2C[C@@H]3c4cccc5[nH]cc(c45)C[C@H]3N(C)C2)O[C@@]2(O)C3CCCN3C(=O)[C@H](Cc3ccccc3)N2C1=O (some centres undefined) | 5.62µM* | · | -39.6% | · | · | ·
COc1ccccc1Nc1c2c(nc3ccc(NC(=O)c4ccc(N(C)C)cc4)cc13)CCCC2 | 3.16µM* | -12.3%[7.34 µM] | ? | -24.1%[7.34 µM] | -27.1% | 1.1%
CCn1c(SCC(=O)N/N=C/c2cc(OC)c(O)c(OC)c2)nc2ccccc21 | 2.1% | -8.4% | -0.6% | -3.7% | -16.6% | -14.1%
O=C(NCCCN1CCN(c2ccccc2F)CC1)c1sc2ncccc2c1-n1cccc1 | · | -8.6%[7.34 µM] | -9.8%[46.1 µM] | -10.4%[7.34 µM] | -10.9% | -33.8%
CC(C)(C)NC(=O)c1ccc2c(c1)CCO2 | · | · | · | · | 0.7% | -5.7%
Cc1ccc(C2=NN(C(=O)CCl)C(c3cccs3)C2)o1 (centres undefined) | ? | -10.6% | ? | -27.6% | 14.1µM* | 3.16µM*
Cc1ccc(SCC(=O)Nc2ccc(-c3nnc(-c4ccco4)o3)cc2)cc1 | ? | ? | ? | · | 16.2% | 1.0%
